The source of these data is PubChem BioAssay AID1621 (Southern Research Specialized Biocontainment Screening …, 2009).

Molecules are shown by their SMILES. About 60 (0.02%) of roughly 290,000 compounds were called active. Roughly 1% stayed inconclusive and do not appear here. Only a sample is shown. Results with a measured potency or affinity are listed apart. Unmarked numbers belong to inactive results. No rule for the calls is given here.

The nature of this experiment: inhibition of WNV-induced cytopathic effect – cell-based, CPE readout (AID 1621). The settings on record: West Nile virus-infected cells, at 10 µM, stronger effect = higher value. A general note: Protection from cytopathic effect is a common read-out in antiviral testing.
For the compound `Cc1ccc(S(=O)(=O)c2nc(-c3cccs3)oc2SCC(N)=O)cc1`, the CPE inhibition is 2.11%.
To `COc1ccc2cc(-c3cc(C(=O)OCC(=O)Nc4c(C)n(C)n(-c5ccccc5)c4=O)c4ccccc4n3)ccc2c1` belongs -0.17%.
With `Cc1c(NC(=O)COC(=O)c2cc(-c3cccc4ccccc34)nc3ccccc23)c(=O)n(-c2ccccc2)n1C`, the CPE inhibition is -0.96%.
For the compound `COc1ccc(NS(=O)(=O)c2ccc(O)c(NC(=O)c3ccc(S(=O)(=O)N4CCCCCC4)cc3)c2)cc1`, the CPE inhibition is 2.03%.
`COc1ccc(/C(N)=N/OC(=O)c2ccc(Br)o2)cc1`: the CPE inhibition is 0%.
Turning to `CCn1c(SCC(=O)C(C)(C)C)nnc1-c1cccnc1`, the CPE inhibition was -0.07%.
For the compound `CCN(CCN(C)C)C(=O)C1CCN(S(=O)(=O)c2c(C)noc2/C=C/c2ccccc2F)CC1`, the CPE inhibition is 0.04%.
For the compound `CNC(=O)C1CCN(S(=O)(=O)c2c(C)noc2/C=C/c2ccccc2F)CC1`, the CPE inhibition is -1%.
As to `O=C(CCn1c(=S)[nH]c2ccccc2c1=O)N1CCCCC1`, the CPE inhibition is 0%.
`O=C(N/N=C\c1ccc(S(=O)(=O)O)o1)c1ccc2c(c1)OCO2`: the CPE inhibition was -0.67%.
In the case of `CCN1CCN(CCNC(=O)c2ccc(/C=C3/Sc4ccccc4N(Cc4ccccc4C)C3=O)cc2)CC1`, the CPE inhibition is -0.85%.
Take `O=C(NCCN1CCOCC1)c1ccc(/C=C2\Sc3ccccc3N(Cc3ccccc3F)C2=O)cc1`: the CPE inhibition was 2.03%.
`CC(NS(=O)(=O)c1ccc(Cl)cc1)C(c1cccs1)N1CCN(C)CC1` (stereo not drawn): the CPE inhibition is -0.37%.
Regarding `CCCCOc1cccc(C(=O)Nc2ccc(S(=O)(=O)Nc3nnc(CC)s3)cc2)c1`, the CPE inhibition is -0.64%.
Regarding `COc1ccc(N=C2CC(C)(C)CC(=O)/C2=C(/O)c2ccccc2)cc1`, the CPE inhibition was -0.15%.
`COC(=O)c1scc(C)c1NC(=O)Nc1ccccc1`: the CPE inhibition is 1.33%.
In the case of `O=C(NC1CCCC1)C(c1cccs1)N(CC1CCCO1)C(=O)Cc1cccs1` (stereo not drawn), the CPE inhibition is -0.52%.
Consider `Cc1cc(C)c(S(=O)(=O)n2c([N+](=O)[O-])cnc2C)c(C)c1`, for which the CPE inhibition was 1.59%.
With `CN1CCN(C(=O)c2ccccc2NC(=O)c2sc3ccccc3c2Cl)CC1`, the CPE inhibition is -1.33%.
With `CN1CCN(c2ccccc2NC(=O)c2sc3ccccc3c2Cl)CC1`, the CPE inhibition is -0.79%.
In the case of `O=C(O)C1CCCN1C(=O)Nc1ccc(F)cc1` (stereo not drawn), the CPE inhibition was -0.08%.
In the case of `COc1ccc(-c2nc3ccc(C(=O)NCCCN4CCOCC4)cc3nc2-c2ccc(OC)cc2)cc1`, the CPE inhibition is 0.5%.
Regarding `CCN1CCN(CCNC(=O)c2ccc3nc(-c4cccc(C)c4)c(-c4cccc(C)c4)nc3c2)CC1`, the CPE inhibition is -1.29%.
Consider `c1ccc(OCCCCn2cnc3ccccc32)cc1`, for which the CPE inhibition was -0.39%.
Turning to `O=C(c1ccco1)c1cn[nH]c1-c1ccc(Cl)cc1O`, the CPE inhibition is 0.03%.
To `CC(=O)NCC(=O)NC(C(=O)Nc1ccc2c(c1)OCCO2)c1ccc(C)cc1` (stereo not drawn) belongs -0.73%.
Take `CN(C)S(=O)(=O)c1cccc(NC(=O)c2cncc(Br)c2)c1`: the CPE inhibition was 0.06%.
To `Cc1ccc(S(=O)(=O)N(C)C)cc1NC(=O)c1ccncc1` belongs 0.43%; to `C/C=C/c1ccc(OCCCNC(C)CC)c(OC)c1` (stereo not drawn), -0.34%; to `CC(/C=C/c1ccco1)=N\NC(=O)CNc1cccc(C)c1`, -0.57%.
Regarding `CCCCOP(=O)(c1ccc(N(C)C)cc1)C(O)c1ccc(OC)cc1` (stereo not drawn), the CPE inhibition was -0.79%.
Take `Cc1ccccc1NC1=CC(=O)CC(C)(C)C1`: the CPE inhibition was -0.82%.
For the compound `COc1cc(CNC(C)(C)CO)cc(Br)c1OCc1ccccc1`, the CPE inhibition is -0.18%.
Regarding `COc1cc(CNC(C)(C)CO)cc(Br)c1OCc1ccc(Cl)cc1Cl`, the CPE inhibition is 15.4%.
In the case of `CC1C(O)=C(c2nc3ccccc3[nH]2)C(=N)N1c1ccccc1` (stereo not drawn), the CPE inhibition is 1.12%.
With `CC(O)CNc1ccc(-c2n[nH]c(=O)c3ccccc23)cc1[N+](=O)[O-]` (stereo not drawn), the CPE inhibition is -1.06%.
With `CCCn1c(SCC(=O)N(CC)CC)nnc1-c1ccncc1`, the CPE inhibition is -0.86%.
Take `O=C(NCCCN1CCCC1)c1cc2c(Cl)nc3ccccc3c2s1`: the CPE inhibition was 0.85%.
In the case of `CC1CCN(CCCNC(=O)c2cc3c(Cl)nc4ccccc4c3s2)CC1`, the CPE inhibition was 3.15%.
Consider `CNC(=O)OC(C)CNS(=O)(=O)c1ccc(C)cc1` (stereo not drawn), for which the CPE inhibition was -0.03%.
With `CCc1c(C(=O)Nc2ncn(Cc3cccc(C)c3)n2)csc1C`, the CPE inhibition was -0.2%.
`COc1ccccc1C(=O)NCCC(=O)NCCc1ccccc1`: the CPE inhibition is 0.26%.
On to `Cc1cc(C)cc(NC(=O)[C@H](Cc2c[nH]c3ccccc23)NC(=O)[C@@H]2Cc3ccccc3CN2)c1`, for which the CPE inhibition is -1.23%.
As to `Cc1ccc(NC(=O)[C@H](Cc2ccccc2)NC(=O)[C@@H]2Cc3ccccc3CN2)c(C)c1`, the CPE inhibition is -0.41%.
In the case of `CCOC(=O)c1ccc(NC(=S)N(CCCN2CCN(CC)CC2)Cc2ccco2)cc1`, the CPE inhibition was -0.57%.
In the case of `COc1cc2c(cc1OC)-c1cc(Nc3ccc(C(=O)O)cc3)nc(=O)n1CC2` it was -0.34%; in that of `CC(C(=O)Nc1cccc(S(=O)(=O)N2CCOCC2)c1)N1CCN(c2ccc(F)cc2)CC1` (stereo not drawn), -1.17%.
In the case of `CCOCC(=O)Nc1cccc(SC)c1` it was 0.36%; in that of `CCN(CCN1CCCC1)C(=O)c1cc(COc2ccccc2SC)on1`, -1.45%.
`O=C(COc1ccc(Cl)cc1)NC1=NN(c2ccccc2)C(=O)C1`: the CPE inhibition was -0.49%.
In the case of `CN(C)CCCNc1nc(N)c([N+](=O)[O-])c(NC2CCCCC2)n1` it was 1.01%.
In the case of `Nc1nc(NCCO)nc(NC2CCCCC2)c1[N+](=O)[O-]` it was 1.53%; in that of `CC(C)OC(=O)CC(=O)CSc1nc(-c2ccc(F)cc2)cc(-c2ccccc2)c1C#N`, -0.46%.
Turning to `O=S(=O)(CCSc1ccc(C(F)(F)F)cn1)c1ccc(Cl)cc1`, the CPE inhibition was -0.47%.
In the case of `CCCN(CCC)CCCNC(=S)Nc1ccc2nc(N3CCN(C)CC3)cc(C)c2c1` it was 0.29%.
Consider `CCCN(CCC)CCCNC(=S)Nc1ccc2nc(N3CCN(CC)CC3)cc(C)c2c1`, for which the CPE inhibition is 3.38%.
In the case of `CCC(C)NC(=O)C1CCCN(S(=O)(=O)c2ccc(-n3cnnn3)cc2)C1` (stereo not drawn) it was 0.81%; in that of `Cc1ccc(S(=O)(=O)NNC(=O)Nc2cccc(F)c2)c(C)c1`, 0.14%.
